Screens as filed in PubChem.
Most compounds without a hit are left out; they make up all but 21% or so of the library.
D3 ag = activates the human D3 dopamine receptor; max activation, %; hit rate 0.58% among 410,000; D3R DiscoveRx beta-arrestin cells, luminescence, 90 min; P35462; in the data active = max activation above about 30%; also: 0% is about no effect
Target sequence (P35462 whole entry, looked up): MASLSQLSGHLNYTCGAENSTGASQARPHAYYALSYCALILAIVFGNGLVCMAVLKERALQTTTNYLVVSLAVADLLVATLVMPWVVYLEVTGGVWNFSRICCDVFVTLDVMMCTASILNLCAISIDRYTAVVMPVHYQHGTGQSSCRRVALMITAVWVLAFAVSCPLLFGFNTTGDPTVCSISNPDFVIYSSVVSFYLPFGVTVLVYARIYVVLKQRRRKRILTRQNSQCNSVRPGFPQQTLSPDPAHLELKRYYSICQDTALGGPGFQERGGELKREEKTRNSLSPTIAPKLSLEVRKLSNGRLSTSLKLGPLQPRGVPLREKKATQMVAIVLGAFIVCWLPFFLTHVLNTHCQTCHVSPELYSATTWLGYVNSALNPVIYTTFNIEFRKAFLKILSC
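Cells at 1500/well, incubated overnight, then treated with pinned compounds (dopamine as control) for 90 min at 37 degrees C. DiscoveRx reagent added for 30 - 60 minutes at room temperature; luminescence read.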
TDP1 cell CPT = growth inhibition of DT40 Tdp1-/-;hTDP1 cells with camptothecin (screen for TDP1 inhibitors); hit rate 12% among 420,000; Potency, µM (titrated, usually from 46.2 µM), inactives show at the highest dose activity change, negative = growth inhibition, most hits filed as inhibitors; chicken DT40 Tdp1-/-;hTDP1 cells + 20 nM CPT, ATP luminescence, 48 h; AID 686979; also: potency is read from the fitted curve at half-maximal effect; % is scaled to controls: 0 for no effect and ±100 for the full control effect; nearly all actives have a fitted effect of over 55% in size
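Cell growth measured by CellTiter-Glo luminescence after a minimum 48 h, 37 C compound exposure with 20 nM CPT in Tdp1-knockout DT40 cells stably expressing hTDP1, seeded 400/well; qHTS titration format.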
ClpP mod = qHTS Assay for Activators of ClpP; purified B. subtilis ClpP, FRET peptide cleavage, 20 min; hit rate 1.9% among 340,000; AID 651965, 2013; Potency, µM (titrated, usually from 57.5 µM), for the others: at the top dose activity change, negative = active; active = well fitted falling curve with a large enough effect; inconclusive = small, poorly fitted or top-dose-only effect; inactive = no such curve, though single readings can be large or run the other way; also: potency is read from the fitted curve at half-maximal effect; the source files actives as falling curves though it sought activators and does not explain the sign; nearly all actives have a fitted effect of over 65% in size
Target sequence (P80244 whole entry, looked up): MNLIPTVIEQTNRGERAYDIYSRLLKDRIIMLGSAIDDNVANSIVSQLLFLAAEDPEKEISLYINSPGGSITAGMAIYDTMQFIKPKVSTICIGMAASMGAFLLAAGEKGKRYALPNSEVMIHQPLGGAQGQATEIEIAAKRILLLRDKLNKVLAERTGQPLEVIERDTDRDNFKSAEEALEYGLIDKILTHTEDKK
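Buffer: 100 mM Tris/HCl pH8, 100 mM KCl, 0.05% low protease BSA, 2.5% glycerol, 0.01% Tween-20. ClpP 10 microg/mL final; 20 min RT; delta FRET normalized to ADEP and DMSO controls.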
DRD3 antagonist = D3 dopamine receptor (human) antagonism. hit rate 2.5% among 360,000. max response, negative = inhibition, %. P35462. D3R cells, DiscoveRx beta-arrestin luminescence, antagonist mode; stronger effect = lower value; in the data active = max response below about -50%; inconclusive = no clear call, values can overlap the other calls; also: % is scaled to controls: 0 for no effect and ±100 for the full control effect
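Cells expressing the human receptor were seeded at 1500 cells/well, incubated overnight at 37 degrees C in 5% CO2, then exposed to library compounds with dopamine controls for 90 minutes at 37 degrees C before luminescent detection.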
IL1B secr inh = blocks inflammasome-driven IL-1 beta release; hit rate 4.7% among 360,000; activity change, % at 57.5 µM; AID 743279; THP-1 LPS/ATP IL-1B secretion, AlphaLISA, 16 h; stronger effect = lower value; in the data active = activity change below about -50%; inconclusive = mostly about -30% to -49%; also: % is scaled to controls: 0 for no effect and ±100 for the full control effect
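Secreted IL-1B measured by AlphaLISA bead assay after 16 h compound exposure of THP-1 cells; compounds (final up to 57.5 uM) added 1 h before LPS (250 ng/mL) and ATP (1.25 mM) stimulation; lower signal means less secretion.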
TDP1 cell noCPT = qHTS for Inhibitors of human tyrosyl-DNA phosphodiesterase 1 (TDP1): qHTS in cells in absence of CPT | DT40 Tdp1-/- hTDP1 cells, no CPT, ATP luminescence, 48 h | Potency, µM (highest dose often 46.2 µM), inactives show at the highest dose activity change, negative = growth inhibition, hits mostly inhibitors | hit rate 15% among 420,000; also: potency is read from the fitted curve at half-maximal effect; % is scaled to controls: 0 for no effect and ±100 for the full control effect; nearly all actives have a fitted effect of over 55% in size
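A cellular qHTS used chicken DT40 cells lacking endogenous Tdp1 but carrying stably transfected human TDP1. Compounds were applied without camptothecin, and cell growth kinetics were judged by ATP-dependent luminescence after ≥48 hr.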
* = called active by the depositor; ? = inconclusive; . = no result shown. Unless noted, calls follow the shape of the dose curve; as a rule, active = well fitted inhibition curve with a large enough effect; inconclusive = small, poorly fitted or top-dose-only effect; inactive = flat fitted curve, though single readings scatter.

SMILES | D3 ag | TDP1 cell CPT | ClpP mod | DRD3 antagonist | IL1B secr inh | TDP1 cell noCPT
N#CCc1nc(C(c2ccccc2)c2ccccc2)no1 | 1.1 | 10.7% | . | -1.1 | ? | 0.8%
O=S(=O)(NCC1CCCO1)c1ccc(Cl)c2ccccc12 (stereo not given) | -0.7 | ? | -3.5% | -10.1 | -0.1 | ?
COc1cccc(CNC(=O)CN2C(=O)CCCc3ccccc32)c1OC | -10.3 | -10.2% | -1.4% | . | . | -11.7%
CCNC(=S)N1CCC(C(N)=O)CC1 | 2.7 | -19.7% | -0.4% | 7.5 | -5.0 | 27.8%
CC(C)(C)C(=O)OCCNc1nc(-c2ccccc2)nc2ccccc12 | 9.4 | ? | 3.3% | 12.6 | -54.1* | 20.6µM*
C#CCn1c(CCNC(=O)c2ccco2)nc2ccccc21 | 1.5 | -16.5% | -3.1% | -1.6 | 11.1 | -0.7%
Cc1ncc2c(n1)-c1cc(F)ccc1SC2 | 3.7 | -5.1% | . | 9.0 | -4.1 | 1.4%
COC(=O)/C=C/c1ccc2c(c1)S(=O)(=O)N(c1cccc(OC)c1)[C@H]2CC(=O)OC | 4.8 | ? | -4.6% | 7.2 | 34.9 | ?
Cc1ccccc1CSc1nc2ccccc2c(=O)n1C | -0.2 | ? | -3.9% | -16.5 | 1.5 | 25.9µM*
COc1ccc(-c2cc(=O)oc3c(C)c(OC(C)C(=O)NCc4ccccn4)ccc23)cc1 (stereo not given) | -29.0 | ? | ? | -16.0 | -8.7 | 25.9µM*
COc1ccc(C(=O)/C=C/Nc2c(C)n(C)n(-c3ccccc3)c2=O)cc1OC | -1.5 | 23.1µM* | -1.9% | -13.0 | -11.1 | 16.4µM*
CC1(C)CC(=O)C=C(c2ccc(-c3cnc4ccccc4c3)cc2)C1=O | 5.6 | ? | -0.5% | -2.5 | -4.4 | 23.1µM*
N=c1c2c(n(Cc3ccc(Cl)cc3)c3c1CCC3)CCC2 | -9.0 | 2.31µM* | -0.7% | -13.2 | -66.7* | 2.31µM*
O=C(c1ccco1)N1N=C(c2cccs2)CC1c1ccccc1O (stereo not given) | -21.7 | 18.4µM* | ? | -11.1 | -12.4 | 20.6µM*
CCN(CC)S(=O)(=O)c1cccc(NC(=O)/C=C/c2cccc([N+](=O)[O-])c2)c1 | 8.0 | ? | 0.8% | 2.2 | 17.0 | 29.1µM*
S=c1nccc(-c2ccc3c(c2)CCO3)[nH]1 | -6.8 | 10.3µM* | . | 0.0 | 24.0 | ?
Cc1ccc(S(=O)(=O)N2CCN(c3nc(CN4CCCC4)nc4sc(C)c(C)c34)CC2)cc1 | -11.6 | ? | -5.9% | -15.1 | ? | ?
O=C(N/N=C/c1cn(-c2cccs2)nc1-c1ccccc1)c1ccccc1O | 15.6 | 13µM* | ? | 25.9 | 77.2 | 8.2µM*
CCC1Nc2ncnc(N3CCc4ccccc4C3)c2N(Cc2ccc(Cl)cc2)C1=O (stereo not given) | -24.0 | 20.6µM* | -8.7% | -8.3 | -14.4 | ?
COc1cc(/C=N/NC(=O)c2sc(N)c(C#N)c2C)ccc1O | 3.5 | ? | ? | -27.4 | -89.6* | 14.6µM*
O=C(Nc1cnccn1)Nc1ccccc1F | 1.1 | 3.4% | -6.2% | 12.5 | 16.4 | 2.6%
CC(/C=C/C=C(\C)C(=O)O[C@@H]1O[C@H](CO[C@@H]2O[C@H](CO)[C@@H](O)[C@H](O)[C@H]2O)[C@@H](O)[C@H](O)[C@H]1O)=C\C=C\C=C(C)\C=C\C=C(/C)C(=O)O[C@@H]1O[C@H](CO[C@@H]2O[C@H](CO)[C@@H](O)[C@H](O)[C@H]2O)[C@@H](O)[C@H](O)[C@H]1O | 12.2 | 8.0% | . | . | . | 3.0%
COc1ccc(NC(=O)/C=C/c2ccc(OC(F)F)cc2)cn1 | -10.4 | -24.6% | . | -10.3 | -53.9* | ?
CCOC(=O)N1CCC2(CC1)C(C#N)=C(N)Oc1n[nH]c(CSc3ccc(C)cc3)c12 | -0.8 | 7.31µM* | -0.1% | -9.4 | 8.2 | ?
CCCn1cnc2c(=S)nc(N)[nH]c21 | 1.0 | 0.3% | 4.5% | -0.2 | -18.3 | 3.1%
SMILES | D3 ag | TDP1 cell CPT | ClpP mod | DRD3 antagonist | IL1B secr inh | TDP1 cell noCPT
O=C(Cn1ccc(=O)[nH]c1=O)NCCO | -4.0 | -2.1% | . | -16.5 | 2.8 | -12.6%
COc1ccc(Cn2c(N)c(C#N)c3nc4ccccc4nc32)cc1OC | -2.1 | -14.1% | 14.1µM* | -14.7 | -5.0 | -22.3%
O=S(=O)(c1cccc(-c2csc(N/N=C/c3ccco3)n2)c1)N1CCOCC1 | 16.3 | 16.4µM* | 0.8% | 25.9 | -71.6* | 13µM*
Cc1ccc(NS(=O)(=O)c2cc3[nH]c(=O)c(=O)[nH]c3cc2C)cc1N(C)C | 4.0 | 0.1% | -2.0% | . | . | -0.1%
O=C(CSc1nc2ccccc2s1)N1CCCCC1 | 0.0 | -4.2% | -0.3% | -8.5 | 11.9 | -11.1%
CCOc1ccccc1NC(C)C(=O)Nc1cc(C(F)(F)F)ccc1N1CCOCC1 (stereo not given) | 3.8 | ? | -1.8% | 43.9 | 11.1 | 18.4µM*
Clc1cccc(N2CCN(c3nc4ccccc4n4cnnc34)CC2)c1 | 3.3 | ? | -6.0% | . | . | ?
COc1ccc(C(=O)N/N=C(\C)c2ccc3c(c2)C2C=CCC2C(c2ccccc2)N3)cc1 (stereo not given) | -13.7 | ? | -0.3% | 19.5 | -5.0 | 14.6µM*
C/C(=N\NC(N)=O)c1ccc(-n2ccnc2)cc1 | -2.8 | -4.6% | . | -5.6 | -5.3 | -1.8%
CCOC(=O)N1CCN(C(=O)c2cc3c(=O)[nH]c4ccccc4c3s2)CC1 | 1.7 | ? | -1.6% | 34.6 | -15.5 | 16.4µM*
COc1ccc(CNC(=O)Cn2ccc3cc(S(=O)(=O)N4CCCCCC4)ccc32)c(OC)c1 | -19.3 | ? | -8.6% | . | . | ?
Cc1ccc(Sc2c(O)c3ccccc3n(C)c2=O)cc1 | 1.0 | -25.8% | -9.1% | 13.0 | 3.8 | 13.7%
COc1ccc(CNC(=O)C2=C(C)C(=O)OC23CCCCC3)cc1OC | -4.4 | -15.2% | -0.8% | . | . | ?
CCCCN1CCc2nc(Nc3ccc(OC)cc3OC)ncc2C1 | -12.8 | ? | 1.6% | . | . | ?
CC[C@]12c3[nH]c4ccc(Cl)cc4c3CCN1C(=O)[C@@H](CC(=O)NCCC1=CCCCC1)C[C@@H]2C(=O)N1CCN(C(=O)C2CC2)CC1 | -20.5 | ? | 1.2% | -3.3 | -13.4 | 25.9µM*
CC1(C(=O)N2Cc3ccccc3C2)CCN1C(=O)C1(c2ccc(Cl)cc2)CC1 (stereo not given) | -9.4 | 16.4µM* | -2.5% | ? | -17.5 | ?
CC#CC(=O)NCC1(N(C)Cc2ccccc2)Cc2ccccc2C1 | -6.3 | -20.9% | 1.3% | -0.8 | 0.0 | -6.0%
